# According to PubChem BioAssay:
# Values without a mark were called inactive. Active and inactive are the calls of the source.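 Rule for the calls, unless noted: active = mean inhibition above 46.68%, the untreated control wells mean plus 3 SD; inactive = the rest.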
# Columns and labels:
# [1] = molecular target: Nuclear receptor coactivator 1 (Homo sapiens) (UniProt Q15788); test: NCOA1 GAL4-fusion reporter inhibition – cell-based, luminescence, quadruplicate, confirmation (AID 588820); conditions: HEK293 GAL4-SRC1 luciferase reporter, at 3.6 µM, stronger effect = higher value;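 note: 0% = DMSO wells and 100% = gossypol 36 µM treated wells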
# [2] = repression of VP16-driven luciferase reporter – cell-based, luminescence, high throughput, counter-screen for SRC1 inhibitor project (AID 588824; in the data active = inhibition above about 25%); conditions: cell-based VP16 transactivation luciferase luminescence; at 3.6 µM; stronger effect = higher value
# Nuclear receptor coactivator 1 (Homo sapiens), sequence (Q15788 whole entry, looked up, the tested form may be a part): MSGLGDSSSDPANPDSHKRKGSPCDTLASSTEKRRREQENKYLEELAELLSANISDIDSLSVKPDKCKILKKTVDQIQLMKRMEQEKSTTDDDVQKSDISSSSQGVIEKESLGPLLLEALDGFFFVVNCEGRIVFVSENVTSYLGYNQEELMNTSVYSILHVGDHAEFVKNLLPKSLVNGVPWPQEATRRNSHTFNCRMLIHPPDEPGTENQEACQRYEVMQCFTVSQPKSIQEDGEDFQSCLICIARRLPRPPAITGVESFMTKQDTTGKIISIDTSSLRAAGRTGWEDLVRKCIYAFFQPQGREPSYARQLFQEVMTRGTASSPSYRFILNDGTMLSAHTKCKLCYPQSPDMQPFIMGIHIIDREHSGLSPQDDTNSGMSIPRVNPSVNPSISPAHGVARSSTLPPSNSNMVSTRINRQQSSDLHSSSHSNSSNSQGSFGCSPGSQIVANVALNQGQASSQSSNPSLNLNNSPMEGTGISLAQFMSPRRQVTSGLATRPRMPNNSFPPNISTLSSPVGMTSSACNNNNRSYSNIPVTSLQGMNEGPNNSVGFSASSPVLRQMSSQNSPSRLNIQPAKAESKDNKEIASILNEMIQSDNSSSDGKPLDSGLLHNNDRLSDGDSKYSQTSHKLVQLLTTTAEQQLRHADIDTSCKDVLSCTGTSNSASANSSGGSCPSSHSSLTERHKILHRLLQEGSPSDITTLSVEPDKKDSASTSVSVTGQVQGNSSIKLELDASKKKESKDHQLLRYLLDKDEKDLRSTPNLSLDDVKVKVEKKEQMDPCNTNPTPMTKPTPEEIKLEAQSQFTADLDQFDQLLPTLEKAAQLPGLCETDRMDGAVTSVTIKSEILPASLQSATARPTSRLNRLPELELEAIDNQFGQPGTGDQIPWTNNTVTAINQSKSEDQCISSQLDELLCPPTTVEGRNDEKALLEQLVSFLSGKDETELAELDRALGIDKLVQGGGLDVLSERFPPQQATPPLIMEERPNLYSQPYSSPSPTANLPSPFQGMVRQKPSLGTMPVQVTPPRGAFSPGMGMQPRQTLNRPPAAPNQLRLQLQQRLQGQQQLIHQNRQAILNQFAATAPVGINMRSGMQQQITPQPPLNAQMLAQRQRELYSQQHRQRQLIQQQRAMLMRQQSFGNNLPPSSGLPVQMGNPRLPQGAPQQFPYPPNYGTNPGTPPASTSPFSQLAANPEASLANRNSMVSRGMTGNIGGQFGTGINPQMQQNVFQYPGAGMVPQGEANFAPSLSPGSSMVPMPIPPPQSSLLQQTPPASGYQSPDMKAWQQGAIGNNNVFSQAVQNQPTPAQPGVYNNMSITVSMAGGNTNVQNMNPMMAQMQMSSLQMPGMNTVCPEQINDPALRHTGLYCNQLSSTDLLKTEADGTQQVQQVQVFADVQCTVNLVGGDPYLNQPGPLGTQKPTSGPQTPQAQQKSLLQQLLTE
Structure (SMILES),inhibition [1],inhibition [2]
Cc1ccc(C)c(CN2C(=O)c3ccccc3S(=O)c3ccc(C(=O)N4CCN(c5ccccn5)CC4)cc32)c1 (centres undefined),-18.5%,77.7% (active)
CC(C)C[C@H](NC(=O)c1nc[nH]c1C(=O)N1CCN(C(=O)OC(C)(C)C)CC1)C(=O)OC(C)(C)C,21.8%,78.9% (active)
COc1cc(-c2cc3nc(NCc4cccs4)ccn3n2)cc(OC)c1OC,-21.6%,6.25%
O=C1/C(=N\S(=O)(=O)c2cccs2)C([n+]2ccccc2)=C([O-])c2ccccc21,-4.31%,6.99%
CCNC(=O)C1(C)CCN(C(=O)c2ccc(F)cc2Cl)C1 (centres undefined),4.79%,3.22%
COc1ccccc1NS(=O)(=O)c1cc(NC(=O)C(C)(C)C)ccc1N1CCOCC1,-45.2%,-32.5%
CC(=NCc1cccc(Cl)c1)c1nc(-c2ccco2)oc1O,4.53%,45% (active)
CCOc1ccc(NC(=O)NCCCSC2CCCCC2)cc1,-7.9%,-11.4%
c1ccc(-c2nc(NCCCn3ccnc3)c3ccccc3n2)cc1,-10.8%,-2.43%
CC(C)(C)OC(=O)N(CCc1ccccc1)Cc1ccc(OCc2cccc(NC(=O)C3CCCC3)c2)cc1,-0.88%,-7.49%
Cn1c(=O)[nH]c(=O)c2c1nc(N1CCCCC1)n2CC(O)COc1ccc([N+](=O)[O-])cc1 (centres undefined),-27.8%,-19%
COc1ccccc1OCCn1c(C)c(C=O)c2ccccc21,10.8%,8.95%
C[n+]1c2n(c3ccccc31)N=C(c1ccc(Cl)cc1)CS2,-20.3%,19.1%
COc1ccc(CNC(=O)c2cccc(S(=O)(=O)N3CCCCC3)c2)cc1OC,-20.1%,30.6% (active)
CC1CCN(C(=O)Cn2c3ccc(F)cc3c3nc4n(c(=O)c32)CCCS4)CC1,4.67%,3.44%
CCOc1ncccc1C(=O)NC(C)CCc1ccccc1 (centres undefined),0.01%,-0.39%

Structure (SMILES),inhibition [1],inhibition [2]
CCOC(=O)N1CCN(CC(=O)Nc2ccc(F)c(F)c2)CC1,-18.7%,-4%
CC(C)Oc1ccc(C(=O)Nc2nc3ccccc3[nH]2)cc1,-74.9%,-39.4%
Cc1ccc(C)c(NC(=O)CCc2ccc(C)o2)c1,5.55%,-2.65%
CC(C)OCCCn1c(=O)c2ccccc2n2c(CCC(=O)N3CCN(c4ccccn4)CC3)nnc12,-22.8%,-9.58%
CC(C)C(=O)NC(Nc1cccc([N+](=O)[O-])c1)C(Cl)(Cl)Cl (centres undefined),1.13%,0.4%
Cc1csc(-c2cc(C(=O)NCc3cc(C(F)(F)F)cc(C(F)(F)F)c3)n[nH]2)c1,20.5%,47.2% (active)
O=C(c1ccccc1Sc1ccccc1[N+](=O)[O-])N1CCCCC1,10.1%,14.3%
CCOC(=O)N1CCc2c(sc(NC(=O)CN3CCOCC3)c2C(=O)Nc2ccccc2)C1,-17.7%,-5.16%
N#CCCN(C(=O)COC(=O)c1ccc2c(=O)n3c(nc2c1)CCC3)c1ccc(F)cc1,-14.7%,2.54%
Cc1nnc(N2CCN(Cc3ccccc3)CC2)[nH]c1=O,-4.97%,-7.63%
O=S(=O)(Nc1ccc2c(c1)OCCO2)c1cccs1,1.12%,-9.45%
O=C(O)CNC(=O)c1cccc(C(F)(F)F)c1,-9.63%,-6.05%
CCN(C(=O)c1ccc(S(=O)(=O)N2CCC(C)CC2)cc1)C1CCS(=O)(=O)C1 (centres undefined),-0.29%,2.08%
CCCS(=O)(=O)c1c(S(=O)(=O)CCC)c2c(C)cccn2c1C(=O)N/N=C/c1cc(O)cc(O)c1,20.8%,24.6%
CC(=O)c1cccc(NC(=O)c2cc(Cl)sc2Cl)c1,-60.7%,-30.6%
COc1ccccc1-n1nnnc1SC(C)C(=O)NC1CCCC1 (centres undefined),-17.1%,-10.9%
